Reference: PubChem BioAssay (NCI)
This is part of a sample that, as a whole, favours compounds with a hit. Of some 83,000 tested, about 20% had one in any assay.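 Treatment: one concentration, 48 hours, 96-well format. Scoring: percent growth, with anything below 10 considered active.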 Activity calls are given as the source filed them.

Experiments:
Assay in all cases: NCI-60 one-dose screen, 48 h (100 = growth as untreated, 0 = no growth, -100 = all killed)
Conditions in all cases: 10 µM unless noted
SK-MEL-2 melanoma = system: SK-MEL-2 melanoma
EKVX NSCLC = system: EKVX NSCLC
SN12C renal = system: SN12C renal
UO-31 renal = system: UO-31 renal
TK-10 renal = system: TK-10 renal
ACHN renal = system: ACHN renal
CAKI-1 renal = system: CAKI-1 renal
A498 renal = system: A498 renal
CCRF-CEM leukemia = system: CCRF-CEM leukemia
MOLT-4 leukemia = system: MOLT-4 leukemia
SR leukemia = system: SR leukemia
RPMI-8226 leukemia = system: RPMI-8226 leukemia
OVCAR-8 ovarian = system: OVCAR-8 ovarian
OVCAR-5 ovarian = system: OVCAR-5 ovarian
OVCAR-4 ovarian = system: OVCAR-4 ovarian
SK-OV-3 ovarian = system: SK-OV-3 ovarian
IGROV1 ovarian = system: IGROV1 ovarian
OVCAR-3 ovarian = system: OVCAR-3 ovarian
HS 578T breast = system: HS 578T breast
NCI/ADR-RES ovarian = system: NCI/ADR-RES ovarian

Measured: growth

Cn1cc(-c2csc(-c3cn(CCCN4CCOCC4)c4ccccc34)n2)c2cccnc21
inactive: SK-MEL-2 melanoma 91.8% | EKVX NSCLC 86.7% | SN12C renal 87.2% | UO-31 renal 71% | TK-10 renal 86.9% | ACHN renal 93.7% | CAKI-1 renal 92% | A498 renal 55.2% | CCRF-CEM leukemia 62% | MOLT-4 leukemia 59.7% | SR leukemia 58.9% | RPMI-8226 leukemia 59.5% | OVCAR-8 ovarian 82.6% | OVCAR-5 ovarian 84.7% | OVCAR-4 ovarian 97.8% | SK-OV-3 ovarian 102% | IGROV1 ovarian 98.6% | OVCAR-3 ovarian 96.3% | HS 578T breast 88% | NCI/ADR-RES ovarian 91%

CC(=O)ON1CCCC(P(=O)(OCCSC(=O)C(C)(C)C)OCCSC(=O)C(C)(C)C)C1=O (stereo not given)
inactive: SK-MEL-2 melanoma 50.6% | EKVX NSCLC 22.8% | TK-10 renal 27.2% | ACHN renal 20.1% | CAKI-1 renal 24% | MOLT-4 leukemia 15.5% | OVCAR-8 ovarian 10.7% | OVCAR-5 ovarian 89.2% | OVCAR-4 ovarian 29.7% | SK-OV-3 ovarian 38.6% | IGROV1 ovarian 16.3% | OVCAR-3 ovarian 10.4% | HS 578T breast 19.6% | NCI/ADR-RES ovarian 13.2%
active: SN12C renal 3.59% | UO-31 renal -0.776% | A498 renal -8.82% | CCRF-CEM leukemia -6.31% | SR leukemia 6.15% | RPMI-8226 leukemia -17.3%

Cc1cccc(-c2nc(Nc3ccc4ncsc4c3)c3ccccc3n2)n1
inactive: SK-MEL-2 melanoma 83.8% | EKVX NSCLC 79.1% | SN12C renal 92% | UO-31 renal 69.1% | TK-10 renal 87.2% | ACHN renal 91.9% | CAKI-1 renal 105% | A498 renal 83.6% | CCRF-CEM leukemia 37.5% | MOLT-4 leukemia 64.2% | SR leukemia 69.2% | RPMI-8226 leukemia 30.6% | OVCAR-8 ovarian 53.4% | OVCAR-5 ovarian 97.7% | OVCAR-4 ovarian 30.7% | SK-OV-3 ovarian 113% | IGROV1 ovarian 16.6% | OVCAR-3 ovarian 10.1% | HS 578T breast 116% | NCI/ADR-RES ovarian 86.9%

Cc1nc2sc(C(=O)Nc3cccc(Br)c3C)c(N)c2cc1C(O)c1ccccc1 (stereo not given)
inactive: SK-MEL-2 melanoma 29.7% | EKVX NSCLC 39.7% | UO-31 renal 30.9% | TK-10 renal 44.7% | ACHN renal 21.9% | CAKI-1 renal 20.4% | CCRF-CEM leukemia 17.2% | MOLT-4 leukemia 12% | OVCAR-8 ovarian 12.2% | OVCAR-5 ovarian 32.3% | OVCAR-4 ovarian 47.1% | SK-OV-3 ovarian 11.4% | IGROV1 ovarian 15.5% | HS 578T breast 12.3%
active: SN12C renal 8.12% | A498 renal -12.8% | SR leukemia 7.47% | RPMI-8226 leukemia 2.82% | OVCAR-3 ovarian -2.75% | NCI/ADR-RES ovarian 4.66%

C=C(C)[C@@H]1CC[C@]2(C(=O)N3CCN(C)CC3)CC[C@]3(C)[C@H](CC[C@@H]4[C@@]5(C)CC[C@H](OC(=O)c6ccccc6C(=O)O)C(C)(C)[C@@H]5CC[C@]43C)[C@@H]12
inactive: SK-MEL-2 melanoma 107% | EKVX NSCLC 98.4% | SN12C renal 93.5% | UO-31 renal 77.7% | TK-10 renal 106% | ACHN renal 100% | CAKI-1 renal 83.9% | A498 renal 74.9% | CCRF-CEM leukemia 97.1% | MOLT-4 leukemia 88.7% | SR leukemia 90.5% | RPMI-8226 leukemia 96.7% | OVCAR-8 ovarian 104% | OVCAR-5 ovarian 104% | OVCAR-4 ovarian 99.2% | SK-OV-3 ovarian 104% | IGROV1 ovarian 97.9% | OVCAR-3 ovarian 110% | HS 578T breast 94.7% | NCI/ADR-RES ovarian 104%

CC1(C)[C@@H](O[C@@H]2OC[C@@H](O[C@@H]3O[C@H](CO)[C@@H](O)[C@H](O)[C@H]3O[C@@H]3OC[C@@H](O)[C@H](O)[C@H]3O)[C@H](O)[C@H]2O[C@@H]2O[C@H](CO)[C@@H](O)[C@H](O)[C@H]2O)CC[C@]2(C)[C@H]3CC[C@]45OC[C@@]6(CC[C@](C)(C=O)C[C@H]64)[C@H](O)C[C@@]5(C)[C@]3(C)CC[C@@H]12
active: SK-MEL-2 melanoma -90.2% | EKVX NSCLC -65.4% | SN12C renal -72.6% | UO-31 renal -88.7% | TK-10 renal -92.2% | ACHN renal -93.7% | CAKI-1 renal -91.5% | A498 renal -89.9% | CCRF-CEM leukemia -40.9% | MOLT-4 leukemia -53.5% | SR leukemia -37% | RPMI-8226 leukemia -44% | OVCAR-8 ovarian -48.9% | OVCAR-5 ovarian -76.8% | OVCAR-4 ovarian -67.1% | SK-OV-3 ovarian -98.4% | IGROV1 ovarian -71.7% | OVCAR-3 ovarian -72.6% | HS 578T breast -31.2% | NCI/ADR-RES ovarian -21.7%

C/C(=N\O)c1ccc(NC(=O)CSc2nnc(-c3cc(-c4ccc(S(C)(=O)=O)cc4)nc4ccccc34)n2-c2ccccc2)cc1
inactive: SK-MEL-2 melanoma 100% | EKVX NSCLC 84.7% | SN12C renal 89.2% | UO-31 renal 65.2% | TK-10 renal 107% | ACHN renal 90.8% | CAKI-1 renal 73.8% | A498 renal 53.1% | CCRF-CEM leukemia 68.2% | MOLT-4 leukemia 57.9% | SR leukemia 62.4% | RPMI-8226 leukemia 48.2% | OVCAR-8 ovarian 82.6% | OVCAR-5 ovarian 97.3% | OVCAR-4 ovarian 98.7% | SK-OV-3 ovarian 115% | IGROV1 ovarian 80.9% | OVCAR-3 ovarian 102% | HS 578T breast 73.4% | NCI/ADR-RES ovarian 96.8%

COC(=O)C(Cc1ccccc1)NC(=O)c1ccc(NC(=O)c2[nH]c(C)c(Cl)c2Cl)c(OC(C)C)c1 (stereo not given)
active: OVCAR-8 ovarian -29.8%
inactive: SK-MEL-2 melanoma 105% | EKVX NSCLC 101% | SN12C renal 16% | UO-31 renal 94.8% | TK-10 renal 53.5% | ACHN renal 40.3% | CAKI-1 renal 90% | A498 renal 86.8% | CCRF-CEM leukemia 73.2% | MOLT-4 leukemia 84.9% | SR leukemia 17.4% | RPMI-8226 leukemia 57.9% | OVCAR-5 ovarian 93.2% | OVCAR-4 ovarian 39.7% | SK-OV-3 ovarian 99.1% | IGROV1 ovarian 83.1% | OVCAR-3 ovarian 12.9% | HS 578T breast 62.1% | NCI/ADR-RES ovarian 31.4%

O=C1C(Nc2ccccn2)=C(I)C(=O)c2ncccc21
active: SK-MEL-2 melanoma -53.7% | EKVX NSCLC -7.46% | SN12C renal -70.8% | UO-31 renal -97.7% | TK-10 renal -21.4% | ACHN renal -36.1% | CAKI-1 renal 5.77% | CCRF-CEM leukemia 3.29% | MOLT-4 leukemia -25.4% | SR leukemia 2% | RPMI-8226 leukemia -15.5% | OVCAR-8 ovarian -15.3% | OVCAR-5 ovarian -55.3% | OVCAR-4 ovarian -53.3% | SK-OV-3 ovarian -44.9% | IGROV1 ovarian -67.5% | OVCAR-3 ovarian -48.4% | HS 578T breast -10.1% | NCI/ADR-RES ovarian -7.85%
inactive: A498 renal 68.2%

NNCCc1ccc(NC(=O)CCCc2ccc(C(=O)Nc3ccccc3N)cc2)cc1
inactive: SK-MEL-2 melanoma 42.6% | EKVX NSCLC 81.7% | SN12C renal 80.1% | UO-31 renal 69.5% | TK-10 renal 32.5% | ACHN renal 89.2% | CAKI-1 renal 80.6% | A498 renal 60.9% | MOLT-4 leukemia 27.9% | SR leukemia 55.2% | RPMI-8226 leukemia 41.8% | OVCAR-8 ovarian 45.6% | OVCAR-5 ovarian 74% | OVCAR-4 ovarian 70.1% | SK-OV-3 ovarian 79.3% | IGROV1 ovarian 86.8% | OVCAR-3 ovarian 75% | HS 578T breast 77.8% | NCI/ADR-RES ovarian 85%
active: CCRF-CEM leukemia 0.638%

COc1ccc(/C=C(/c2ccccc2)[N+](=O)[O-])c(OC)c1
inactive: EKVX NSCLC 36.2% | A498 renal 51.5% | OVCAR-8 ovarian 15.8% | OVCAR-4 ovarian 14.4% | SK-OV-3 ovarian 42.7% | HS 578T breast 46.1%
active: SK-MEL-2 melanoma -6.4% | SN12C renal -20.5% | UO-31 renal -97.6% | TK-10 renal -26% | ACHN renal -72.4% | CAKI-1 renal -25.5% | CCRF-CEM leukemia 7.93% | MOLT-4 leukemia 6.93% | SR leukemia 6.7% | RPMI-8226 leukemia 1.5% | OVCAR-5 ovarian -9.82% | IGROV1 ovarian -35.9% | OVCAR-3 ovarian -80.6% | NCI/ADR-RES ovarian -4.93%

CN1CCN(CC(=O)Nc2ccc3ncnc(Nc4ccc(Oc5cccc(C(F)(F)F)c5)c(Cl)c4)c3c2)CC1
inactive: EKVX NSCLC 31.1% | SN12C renal 51.3% | UO-31 renal 21.7% | TK-10 renal 41.6% | A498 renal 36.3% | OVCAR-8 ovarian 20.9% | OVCAR-5 ovarian 52.9% | SK-OV-3 ovarian 23.2% | NCI/ADR-RES ovarian 46.1%
active: SK-MEL-2 melanoma -15.5% | ACHN renal -63.2% | CAKI-1 renal -18.7% | CCRF-CEM leukemia 6.92% | MOLT-4 leukemia -7.18% | SR leukemia -6.28% | RPMI-8226 leukemia -12.7% | OVCAR-4 ovarian -18.8% | IGROV1 ovarian -44.6% | OVCAR-3 ovarian 4.81% | HS 578T breast -12%

Nc1nc2c(c3ncccc13)C(c1cccc(Cl)c1)Cc1ncccc1-2 (stereo not given)
active: A498 renal -7.23% | SR leukemia 8.92% | OVCAR-3 ovarian 0.176%
inactive: SK-MEL-2 melanoma 25.3% | EKVX NSCLC 39.8% | SN12C renal 36.7% | UO-31 renal 38% | TK-10 renal 55.8% | ACHN renal 45.5% | CAKI-1 renal 30.2% | CCRF-CEM leukemia 19.7% | MOLT-4 leukemia 14.5% | RPMI-8226 leukemia 32.4% | OVCAR-8 ovarian 23.8% | OVCAR-5 ovarian 44.7% | OVCAR-4 ovarian 52.4% | SK-OV-3 ovarian 14.1% | IGROV1 ovarian 50.5% | HS 578T breast 31.1% | NCI/ADR-RES ovarian 18.7%

CNC(=O)c1ccccc1Nc1nc(Nc2cc(OC)c(OC)c(OC)c2)ncc1Br
inactive: ACHN renal 12.5% | CCRF-CEM leukemia 71.3% | MOLT-4 leukemia 66.3% | RPMI-8226 leukemia 41.5% | OVCAR-5 ovarian 13.3%
active: SK-MEL-2 melanoma -77.4% | EKVX NSCLC -10.4% | SN12C renal -40.7% | UO-31 renal -17.6% | TK-10 renal -31.4% | CAKI-1 renal 2.5% | A498 renal -88.4% | SR leukemia 6.27% | OVCAR-8 ovarian -20.3% | OVCAR-4 ovarian -34.5% | SK-OV-3 ovarian -77.2% | IGROV1 ovarian 4.34% | OVCAR-3 ovarian -6.51% | HS 578T breast -3.22% | NCI/ADR-RES ovarian -10.7%
